These results are taken from ChEMBL document CHEMBL1156829.

Over roughly 5,400 compounds, “IFI” has its median near 2; the highest 2% begin near 22. The list comes from a sample in which the highest values are over-represented; it also holds similar structures and randomly drawn compounds.

The test in a line: NOVARTIS: Inhibition Frequency Index (IFI) - the number of HTS assays where a compound showed > 50% inhibition/induction, expressed as a percentage of the number of assays in which the compound was tested. It is filed as functional.
The molecule `CCc1cccc2c(C#N)cn(CC(=O)Nc3ccc(OC)cc3)c12` showed an IFI of 7.69%.

`CN1/C(=C\C=C\C2=[N+](C)c3ccc4ccccc4c3C2(C)C)C(C)(C)c2ccccc21` showed an IFI of 23.1%.

`COc1ccc(C(=O)C[N+]2=C(C)c3ccc(C)n3CC2)cc1`: the IFI is 0%.

Molecule `Brc1ccc(-c2n(Cc3ccccc3)c3ccccc3[n+]2Cc2ccccc2)o1` showed an IFI of 15.4%.

Consider `COc1ccc(-c2ccc(C=NNC(=O)CNC(=O)c3ccc4c(c3)OCO4)o2)cc1Cl`, for which the IFI came to 0%.

As to `CC1=C(C(=O)Nc2ccccn2)C(c2ccc(O)cc2)n2ncnc2N1` (configuration not stated), the IFI came out at 0%.

The molecule `COc1ccccc1CN1CCc2nc(-c3cnccn3)sc2C1` yielded an IFI of 9.86%.

For `COc1ccc(S(=O)(=O)N=C2C=C(Nc3ccc(O)cc3)C(=O)c3ccccc32)cc1`, the IFI was 23.1%.

Molecule `CCN1C(=Cc2ccc3c4ccoc4ccc3[n+]2CC)C=Cc2c1ccc1occc21` displayed an IFI of 28.6%.

As for `CCC1=[N+](C)c2cccc3cccc(c23)N1C`, the IFI was determined as 3.12%.

Molecule `COc1ccccc1NC1=CC(=NS(=O)(=O)c2ccccc2)c2ccccc2C1=O` showed an IFI of 21.4%.

On to `CC(=O)Nc1ccc(-c2nc(-c3ccc(Oc4ccc(-c5[nH]c(-c6ccc(NC(C)=O)cc6)nc5-c5ccccc5)cc4)cc3)c(-c3ccccc3)[nH]2)cc1`, for which the IFI worked out at 1.54%.

The molecule `Cc1ccc(Cn2c(N3CCC(C(=O)NCc4ccccn4)CC3)nc3ccccc32)cc1` gave an IFI of 0%.

Regarding `O=C1C(Nc2ccc(O)cc2)=CC(=NS(=O)(=O)c2cccs2)c2ccccc21`, the IFI turned out to be 23.1%.

`CCOC(=O)c1c(N=Cc2cccc(OC)c2O)sc2c1CCN(C)C2` gave an IFI of 0%.

In the case of `CC[n+]1c(/C=C/C=C2\N(C)c3ccccc3C2(C)C)n(Cc2ccccc2)c2ccccc21`, the IFI stood at 32.6%.

Take `CNC1=C(N(Cc2ccc(Cl)c(Cl)c2)C(C)=O)C(=O)c2ccccc2C1=O`: the IFI came out at 14.3%.

`O=C(NC1CC1)C1CCN(c2cccc3c2C(=O)N(C2CCCCCCC2)C3=O)CC1` yielded an IFI of 5.94%.

As for `NS(=O)(=O)c1ccc(CCNC(=O)/C=C/c2ccc3c(c2)OCO3)cc1`, the IFI came out at 0%.

The molecule `CC1(C)C(=O)C2(CCCCC2)C(=O)OC1/C=C/c1ccccc1` (configuration not stated) gave an IFI of 1.49%.

In the case of `CC(/C=C/C(=O)NO)=C\[C@@H](C)C(=O)c1ccc(N(C)C)cc1`, the IFI is 22.6%.

For the molecule `C=CCSc1nc(N)c2c3c(sc2n1)CN(CCC)CC3`, the IFI turned out to be 14%.

`c1ccc(CSc2nc3ccncc3[nH]2)cc1` yielded an IFI of 0%.

`Clc1ccc(C[n+]2cc(-c3ccccc3)n3c2CCC3)cc1Cl` gave an IFI of 3.77%.

Take `CC(C)(C)NC(=O)C(c1ccc(F)cc1)N(CCCN1CCOCC1)C(=O)c1ccc(-c2ccccc2)[nH]1` (configuration not stated): the IFI was found to be 3.16%.

The molecule `CC1=C(C=CC(C)C=NNC(=O)c2ccncc2)C(C)(C)CCC1` (configuration not stated) had an IFI of 0%.

`COc1ccccc1NC1=CC(=NS(=O)(=O)c2cccs2)c2ccccc2C1=O`: the IFI was found to be 7.69%.
